Sampled rows, rich in hits. Any-hit rate of the full collection: about 21%.
DRD3 antagonist – D3 dopamine receptor (human) antagonism | P35462 | D3R cells, DiscoveRx beta-arrestin luminescence, antagonist mode; active compounds read low | max response, negative = inhibition, % | 360,000 tested, 2.5% active; in the data active means max response below about -50%; inconclusive means no clear call, values can overlap the other calls; further: on the % scale 0 is the no-effect control and ±100 the full control effect
Target sequence (P35462 whole entry, looked up): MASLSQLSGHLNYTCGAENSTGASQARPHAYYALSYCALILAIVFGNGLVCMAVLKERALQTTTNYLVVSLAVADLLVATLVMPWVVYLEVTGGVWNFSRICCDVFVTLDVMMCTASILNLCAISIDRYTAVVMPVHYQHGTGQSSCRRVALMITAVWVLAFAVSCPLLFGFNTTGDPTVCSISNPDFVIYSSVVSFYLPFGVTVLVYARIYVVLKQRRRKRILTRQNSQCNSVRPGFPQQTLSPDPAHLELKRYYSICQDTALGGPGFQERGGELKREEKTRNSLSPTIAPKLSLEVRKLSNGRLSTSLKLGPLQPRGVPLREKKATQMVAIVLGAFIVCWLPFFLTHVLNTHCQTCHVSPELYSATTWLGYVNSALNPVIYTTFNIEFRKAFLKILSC
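Cells plated overnight at 1500 cells/well, then exposed to library compounds with dopamine controls for 90 minutes at 37 degrees C. DiscoveRx reagent added for 30–60 minutes at room temperature; luminescence read, quantitative HTS format.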
IL-1B inflam inh – inhibitors of inflammasome signaling (IL-1 beta secretion); THP-1 LPS/ATP IL-1B secretion, AlphaLISA, 16 h; active compounds read low; activity change, % at 57.5 µM; 360,000 tested, 4.7% active; AID 743279; in the data active means activity change below about -50%; inconclusive means mostly about -30% to -49%; further: on the % scale 0 is the no-effect control and ±100 the full control effect
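Secreted IL-1B measured by AlphaLISA bead assay after 16 h compound exposure of THP-1 cells; compounds (final up to 57.5 uM) added 1 h before LPS (250 ng/mL) and ATP (1.25 mM) stimulation; lower signal means less secretion.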
TDP1 cell CPT – growth inhibition of DT40 Tdp1-/-;hTDP1 cells with camptothecin (screen for TDP1 inhibitors); chicken DT40 Tdp1-/-;hTDP1 cells + 20 nM CPT, ATP luminescence, 48 h; Potency, µM (top dose mostly 46.2 µM), inactives show at the top dose activity change, negative = growth inhibition, usual class: inhibitors; 420,000 tested, 12% active; AID 686979; further: potency means the concentration at half of the fitted maximal effect; on the % scale 0 is the no-effect control and ±100 the full control effect; nearly all actives have a fitted effect of over 55% in size
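Cell growth measured by CellTiter-Glo luminescence after a minimum 48 h, 37 C compound exposure with 20 nM CPT in Tdp1-knockout DT40 cells stably expressing hTDP1, seeded 400/well; qHTS titration format.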
DT40 TDP1 no CPT – qHTS for Inhibitors of human tyrosyl-DNA phosphodiesterase 1 (TDP1): qHTS in cells in absence of CPT; DT40 Tdp1-/- hTDP1 cells, no CPT, ATP luminescence, 48 h; Potency, µM (top dose mostly 46.2 µM), for the others: at the top dose activity change, negative = growth inhibition, hits mostly inhibitors; 420,000 tested, 15% active; further: potency means the concentration at half of the fitted maximal effect; on the % scale 0 is the no-effect control and ±100 the full control effect; nearly all actives have a fitted effect of over 55% in size
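Chicken DT40 Tdp1-/- cells stably complemented with human TDP1 were seeded at 400 cells/well with DMSO in place of 20 nM camptothecin. After compound pinning, cells grew at least 48 hr at 37 °C; viability read by CellTiter-Glo luminescence.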
ClpP mod – qHTS Assay for Activators of ClpP. ATP-dependent Clp protease proteolytic subunit (Bacillus subtilis (strain 168)), P80244. purified B. subtilis ClpP, FRET peptide cleavage, 20 min. Potency, µM (top dose mostly 57.5 µM), for the others: top-dose activity change, negative = active. 340,000 tested, 1.9% active; active means well fitted falling curve with a large enough effect; inconclusive means small, poorly fitted or top-dose-only effect; inactive means no such curve, though single readings can be large or run the other way; further: potency means the concentration at half of the fitted maximal effect; the source files actives as falling curves though it sought activators and does not explain the sign; nearly all actives have a fitted effect of over 65% in size
Target sequence (P80244 whole entry, looked up): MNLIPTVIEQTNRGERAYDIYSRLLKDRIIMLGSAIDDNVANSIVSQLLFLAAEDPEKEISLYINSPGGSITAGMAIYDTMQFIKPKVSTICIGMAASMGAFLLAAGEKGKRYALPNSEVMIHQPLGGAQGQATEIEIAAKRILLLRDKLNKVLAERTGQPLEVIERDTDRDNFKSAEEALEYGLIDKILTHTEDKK
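Buffer: 100 mM Tris/HCl pH8, 100 mM KCl, 0.05% low protease BSA, 2.5% glycerol, 0.01% Tween-20. ClpP 10 microg/mL final; 20 min RT; delta FRET normalized to ADEP and DMSO controls.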
DRD3 agonist – D3 dopamine receptor (human) agonism; P35462; 410,000 tested, 0.58% active; max activation, %; D3R DiscoveRx beta-arrestin cells, luminescence, 90 min; in the data active means max activation above about 30%; further: 0% is about no effect
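Agonist-mode cell screen: cells plated at 1500/well and incubated overnight at 37 °C, then exposed to library compounds for 90 min at 37 °C. Detection reagent was added for 30–60 min at room temperature, and luminescence was read.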
Starred values were filed as active, the others as inactive; u = inconclusive; x = no result given; [ ] = dose if it differs, or a comment. Unless noted, the call rests on the fitted dose curve; in most records, active means well fitted inhibition curve with a large enough effect; inconclusive means small, poorly fitted or top-dose-only effect; inactive means flat fitted curve, though single readings scatter.

SMILES	DRD3 antagonist	IL-1B inflam inh	TDP1 cell CPT	DT40 TDP1 no CPT	ClpP mod	DRD3 agonist
Cc1ccc(-c2csc(NC(=O)C3CSC4(C)CCC(=O)N34)n2)cc1 (configuration not stated)	-11	13	-8%	-22%	2%	-9
CN(CCc1ccccc1)C(=O)c1cc(COc2ccc(F)cc2Cl)on1	-12	-25	-29%	-16%	0%	-9
Nc1ncnc2c1ccn2[C@H]1CN(Cc2ccc(Cl)cc2)C[C@@H](CO)O1	0	51	16µM*	13µM*	1%	10
CCOC(=O)c1c(N)c(C#N)c2n1CCCC2	-10	-5	-8%	-5%	32µM*	-3
O=C(COC(=O)/C=C/c1ccc(S(=O)(=O)N2CCOCC2)cc1)NCc1ccccc1	-6	-26	7.3µM*	13µM*	0%	1
N#Cc1ccc(NC(=O)C2=COCCO2)cc1	-1	-12	-6%	u	-2%	-8
CC(C)(C)OC(=O)N1CCCN(C(=O)Nc2ccc(C(F)(F)F)cc2)CC1	8	20	u	u	x	-8
O=c1cc(CSc2nc(NCc3ccc(Cl)cc3)c3ccccc3n2)nc2ccc(Cl)cn12	3	23	2%	-13%	x	7
Cc1cc(C)nc(SCC(=O)c2c(N)n(C)c(=O)n(C)c2=O)n1	15	19	-18%	-22%	-4%	1
COc1ccc(C)cc1S(=O)(=O)N1CCN(c2cccc(C(F)(F)F)c2)CC1	6	5	-25%	u	-3%	0
CCCc1cc(=O)oc2cc(C)cc(OC(=O)c3ccco3)c12	8	-5	23µM*	18µM*	17%	1
O=C(/C=C\c1cn(-c2ccccc2)nc1-c1ccccc1)Nc1nccs1	32	-9	15µM*	u	-33%	19
C=Cc1ccc(Cn2c(C)c(C(=O)NCc3ccc(C#N)cc3)sc2=O)cc1	2	u	16µM*	16µM*	2%	-1
CNc1ccccc1C(=O)OC(C)C(=O)Nc1ccc(S(=O)(=O)N2CCCC2)cc1 (configuration not stated)	-5	-10	u	u	28µM*	2
CCOC(=O)[C@H]1[C@H]2COc3ccc(Cl)cc3[C@@H]2N2C(=O)c3ccc(Cl)cc3NC(=O)[C@@]12C	-8	-7	u	18µM*	-6%	7
C=C(C)COc1cc2oc(=O)c(CC(=O)N3C[C@H]4C[C@@H](C3)c3cccc(=O)n3C4)c(C)c2cc1Cl	-21	0	u	u	5%	33*
Cc1ccc(C(C)(C)C)cc1S(=O)(=O)NC(=O)c1ccccc1	3	10	1%	6%	x	12
CC(C)(C)C(=O)NC1CC2CCCC(C1)N2C(=O)Nc1ccccc1 (configuration not stated)	-13	-9	5%	11%	-2%	-2
CC(=O)c1ccc(OCC(=O)NCC2(N3CCCCC3)CCCCC2)cc1	1	-6	6%	18%	-5%	4
COc1ccc(S(=O)(=O)NCC(=O)Nc2ccc(F)cc2)cc1	9	6	-23%	u	1%	0
CC1(C)Cc2nc3sc4c(NCCO)ncnc4c3cc2CS1	3	-3	u	21µM*	4%	1
CCOc1ccccc1NC(=O)C(=O)c1cc(C)n(-c2ccc(F)cc2)c1C	x	x	u	-26%	0%	-7
COCCN(Cc1ccco1)C(=O)c1cc2c(Cl)nc3ccc(C)cc3c2s1	x	x	u	u	-2%	5
O=C(COC(=O)/C=C/c1cccc(C(F)(F)F)c1)NCCN1C(=O)CSC1=O	11	-8	1%	u	-2%	1
CC(C)c1c(C(=O)N/N=C/c2ccccc2OCc2c(F)cccc2Cl)nnn1-c1nonc1N	-21	69	5.8µM*	2.3µM*	-3%	-2
SMILES	DRD3 antagonist	IL-1B inflam inh	TDP1 cell CPT	DT40 TDP1 no CPT	ClpP mod	DRD3 agonist
COc1ccc(NC(=O)CN2C(=O)C(c3ccccc3)=NC23CCCCCC3)cc1	13	-56*	u	u	1%	-1
Cc1ccc(C)c(NC(=S)/C(=C(\[O-])c2ccc(OC(F)F)cc2)[n+]2ccccc2)c1	1	32	-25%	u	x	-2
COc1cc(/C=C/CN2CCC(CO)(CC3CCCCO3)CC2)ccc1O (configuration not stated)	-67*	-14	-7%	-17%	-7%	-53
Cc1nn(-c2ccccn2)c2nc(-c3cccs3)cc(C(=O)NCc3ccco3)c12	0	0	23µM*	23µM*	13µM*	-15
Cc1ccc(S(=O)(=O)N(C)C)cc1NC(=S)Nc1cccc2ccccc12	-12	29	u	u	4%	-19
O=C(NCC1CCCO1)C(c1ccc(F)cc1)N(Cc1ccc2c(c1)OCO2)C(=O)c1ccc(CN2CCOCC2)o1 (configuration not stated)	6	15	7%	-13%	x	5
COc1cc(N2CCCC2)c(OC)cc1/C=C(/C#N)c1cccc(F)c1	u	-7	u	u	1%	-13
CN(CCCNC(=O)c1cccn2c(=O)c3ccccc3nc12)Cc1ccccc1	-56*	u	22µM*	u	-3%	-57
COc1cc(/C=C2\N=C(C)OC2=O)cc(OC)c1OC	-24	0	u	u	1%	-4
Cc1ccc2[nH]c3nc(NN)nnc3c2c1	-26	20	23µM*	u	28µM*	-4
Cc1cccc(OCC(=O)N(Cc2ccco2)C2CCS(=O)(=O)C2)c1 (configuration not stated)	7	11	1%	-10%	1%	1
CCOC(=O)N1CCc2c(sc3c2c(=O)n(-c2ccc(CC)cc2)c(=O)n3CC(=O)NCC2CCCO2)C1 (configuration not stated)	-1	50	4.6µM*	1.3µM*	-3%	-3
Cc1ccc(-c2c(C(=O)N3CCN(c4cccc(C)c4)C(C)C3)oc(=O)c3ccccc23)cc1 (configuration not stated)	x	x	15µM*	u	-6%	9
C=CCC1(CC=C)CCCN1C(=O)c1cc(COc2ccc(F)c(F)c2)on1	-10	-8	18µM*	u	0%	-6
Cc1cc(C)c(-c2csc(NC(=O)c3n[nH]c(=O)c4ccccc34)n2)c(C)c1	12	24	9.2µM*	4.1µM*	-16%	3
CCCNC(=O)N(C)C[C@H]1Oc2ncc(Br)cc2C(=O)N([C@H](C)CO)C[C@H]1C	14	31	5%	-22%	-4%	3
O=C(C=Cc1ccccc1)CC(c1ccccc1)N1CCOCC1 (configuration not stated)	-72*	-98*	4.1µM*	3.3µM*	x	-21
CCn1c(=O)c2cc(C(=O)NCCCN(C)Cc3ccccc3)sc2c2ccccc21	x	x	u	u	3%	-20
Cc1cc(C)n(-c2nc3ccccc3s2)n1	22	0	-7%	32%	-1%	4

Screens from PubChem BioAssay.
